Several values for one entry are separate records, joined by “and”; a condition that tells them apart may be missing. Equal values may be shown once. Inconclusive results are not listed. Activity calls are given as the source filed them. Calls come from the whole dose curve.
Experiment: qHTS for Inhibitors of the Functional Ribonucleoprotein Complex (vRNP) of Lassa (LASV) Arenavirus: LASV Confirmatory Screen - GLuc reporter signal
Conditions: LASV minigenome vRNP, Gaussia luciferase reporter; series mostly up to 53.9 µM; activity, negative = inhibition: at the top concentration

Structure (SMILES)	Potency	activity, negative = inhibition
COc1cccc(-c2ccc(NC(=O)C3=C(C(=O)O)CCC3)c(F)c2)c1	6.85 µM (active)	
Cc1cccc(-c2[nH]c(C(C)(C)C)nc2-c2ccc3c(c2)OCO3)n1	3.43 µM (active)	
CCC1OC2(C)C(O)C(/C=C/C=C/C=C/c3oc(=O)cc(OC)c3C)OC1(C)C2OC(C)=O (stereo not given)	0.137 µM (active)	
CNCCCC1c2ccccc2C=Cc2ccccc21	30.6 µM (active)	
CC(O)C(O)[C@H]1CNc2nc(N)[nH]c(=O)c2N1 (stereo not given in full)		11.1% (inactive)
CCN(CC)C(=O)N[C@@H]1C=C2c3cccc4[nH]cc(c34)C[C@@H]2N(C)C1		-9.43% (inactive)
CCC(C)c1nccnc1OC (stereo not given)		-7.88% [at 110 µM] (inactive)
CCCCCN=C(N)N/N=C/c1c[nH]c2ccc(OC)cc12	8.63 µM (active)	
CCC[C@H](N[C@@H](C)C(=O)N1[C@@H]2CCCC[C@H]2C[C@H]1C(=O)O)C(=O)OCC		10.2% (inactive)
CC12C(=O)OC(=O)C1(C)C1CCC2O1 (stereo not given)	9.68 µM (active)	
COc1ccc(Cc2nccc3cc(OC)c(OC)cc23)cc1OC	3.06 µM (active) and 3.85 µM (active)	
O=C(CCCN1CCN(c2ccc(F)cc2)CC1)NC1c2ccccc2CSc2ccccc21 (stereo not given)		-7.57% (inactive)
Cc1ncc([N+](=O)[O-])n1CC(C)O (stereo not given)		5.76% (inactive)
CC1OC(=O)[C@@H](C(C)C)NC(=O)C(C(C)C)OC(=O)[C@H](C(C)C)NC(=O)C(C)OC(=O)[C@@H](C(C)C)NC(=O)C(C(C)C)OC(=O)[C@H](C(C)C)NC(=O)C(C)OC(=O)[C@@H](C(C)C)NC(=O)C(C(C)C)OC(=O)[C@H](C(C)C)NC1=O (stereo not given in full)	0.153 µM (active)	
CCCCC/C(C=O)=C\c1ccccc1		-6.3% (inactive)
COCCOC(=O)C1=C(C)NC(C)=C(C(=O)OC/C=C/c2ccccc2)C1c1cccc([N+](=O)[O-])c1 (stereo not given)	27.3 µM (active)	
CCCCC[C@H](O)/C=C/C=C/C/C=C\CCCC(=O)O		4.46% [at 0.666 µM] (inactive)
FC(F)(F)c1ccc(C=Cc2nc(COc3ccc(CCCCn4ccnn4)cc3)co2)cc1	0.0153 µM (active)	
O=C1c2ccccc2-n2c1nc1ccccc1c2=O	2.43 µM (active)	
CC1=C(C)C(=O)C(CCCCC#CCCCC#CCO)=C(C)C1=O	24.3 µM (active)	
CCCCCC[C@H]1C(=O)O[C@H](C)[C@H](NC(=O)c2cccc(NC=O)c2O)C(=O)O[C@@H](C)[C@@H]1OC(=O)CC(C)C	0.0306 µM (active)	
C=C(C)C1Cc2c(ccc3c2OC2COc4cc(OC)c(OC)cc4C2C3=O)O1 (stereo not given)	0.0217 µM (active)	
Nc1ccc([N+](=O)[O-])cc1O	0.396 µM (active)	
Cc1cc(N)c2ccccc2[n+]1CCCCCCCCCC[n+]1c(C)cc(N)c2ccccc21	1.37 µM (active)	
Cc1cc2c(C(C)C)c(O)c(O)c(C=O)c2c(O)c1-c1c(C)cc2c(C(C)C)c(O)c(O)c(C=O)c2c1O	9.68 µM (active)	

— PubChem BioAssay AID1347087 (National Center for Advancing Translational Sciences (NCATS), 2019)
